Assay results published in the supplement of paper PMC9694430.
Several values for one entry are separate records, joined by “and”; a condition that tells them apart may be missing. Equal values may be shown once. Where a name gives a salt, the structure may show the parent alone.

tested on: LOC_OS01G67340-cb003; experiment: thermal shift delta Tm vs DMSO control; higher = stronger stabilization (binding); details: 12.5 µM; protein concentration 2 µM
Summary of the method: (§1)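 Purified, E. coli-expressed rice kinase domain constructs were tested by differential scanning fluorimetry in 96-well plates: 19.5 μl of 2 μM kinase in 100 mM potassium phosphate pH 7.5, 150 mM NaCl, 10% glycerol, 5 × SYPRO Orange, plus compound in DMSO. Fluorescence was read from 25°C to 95°C at 0.05°C/s. Melting temperatures came from Boltzmann fits, and the shift is the triplicate mean relative to protein with DMSO alone.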

Structure (SMILES) | thermal shift delta Tm
C[C@H](CN(C)C)Oc1nc(Nc2cc3cccc(Cl)c3cn2)cnc1C#N | 0.6 °C
CN1c2ccccc2C(=O)Nc2cnc(Nc3ccc(N4CCC(O)CC4)cc3)nc21 | 1.01 °C
CCNc1nc(Nc2cc(F)c(C(=O)N3CCOCC3)cc2OC)ncc1C(F)(F)F | 0.32 °C
COc1cc2ncnc(Nc3ccc(Oc4ccccc4)cc3C)c2cc1OC | 0.17 °C
O=C1NC(=O)/C(=C/c2cccc(C(F)(F)F)c2)S1 | 0.15 °C
COc1ccc(C(=O)Nc2sc3c(c2C(N)=O)CCCC3)cc1OC | 1.69 °C
C#Cc1cccc(Nc2ncnc3cc(OCCOC)c(OCCO)cc23)c1 | -0.22 °C
FC(F)(F)c1ccc(/C=C/c2nc(COc3ccc(CCCCn4ccnn4)cc3)co2)cc1 [Mubritinib (TAK 165)] | -0.98 °C
CNC(=O)Nc1ccc(-c2nc(N3CC4CCC(C3)O4)c3cnn(C4CCC5(CC4)OCCO5)c3n2)cc1 | 0.98 °C
CC(C)(C)NS(=O)(=O)c1cncc(-c2cc(F)c3nc(N)nn3c2)c1 | 0.93 °C
C[C@@H]1CN(CC(=O)Nc2ccc3c(c2)Cc2cccc(-c4cc(=O)cc(N5CCOCC5)o4)c2S3)C[C@H](C)O1 | 0 °C
COCCOc1ccc2c(c1)ncn2-c1ccc2cccc(N3CCC(N)CC3)c2n1 | 2.25 °C
Cc1ccc(NC(=O)c2ccc(CN3CCN(C)CC3)cc2)cc1Nc1nc(-c2cccnc2)cs1 [Masitinib (AB1010)] | -0.46 °C
Cn1cc(-c2cnn3c(N)c(Br)c([C@@H]4CCCNC4)nc23)cn1 | 0.29 °C
COc1ccc(-c2cc3c(C)nc(N)nc3n([C@H]3CC[C@H](OCCO)CC3)c2=O)cn1 | 0.23 °C
Cc1ccc(S(=O)(=O)/C=C/C#N)cc1 | -0.5 °C
CCCS(=O)(=O)Nc1ccc(F)c(C(=O)c2c[nH]c3ncc(-c4ccc(Cl)cc4)cc23)c1F [Vemurafenib (PLX4032, RG7204)] | 3.46 °C
C[C@@H](N)c1ccc(C(=O)Nc2ccnc3[nH]ccc23)cc1 | 0.47 °C
O=C(NC1CCNCC1)c1n[nH]cc1NC(=O)c1c(Cl)cccc1Cl | -0.21 °C and 0.3 °C

Structure (SMILES) | thermal shift delta Tm
NCC(=O)Nc1ccc(-n2nc(C(F)(F)F)cc2-c2ccc3c(ccc4ccccc43)c2)cc1 | -0.53 °C
CCn1c(-c2nonc2N)nc2cnc(Oc3cccc(NC(=O)c4ccc(OCCN5CCOCC5)cc4)c3)cc21 | 1.07 °C
COc1cc2c3cc1Oc1c(OC)c(OC)cc4c1[C@@H](Cc1ccc(O)c(c1)Oc1ccc(cc1)C[C@@H]3N(C)CC2)N(C)CC4 [Berbamine (dihydrochloride)] | 0.28 °C
COc1cc2ncc(-c3ccccc3)nc2cc1OC [Tyrphostin AG 1296] | 1.24 °C
C[C@H]1CNCCCN1S(=O)(=O)c1cccc2cncc(F)c12 [Ripasudil (K-115) hydrochloride dihydrate] | 0.45 °C
N#Cc1c(NC(=O)c2cccc3ccccc23)sc2c1CCCC2 [JNK Inhibitor IX] | 0.34 °C
CC(C)N(CCC(=O)c1ccc2ccccc2c1)Cc1ccccc1 | -0.6 °C
COC(=O)c1ccc2c(c1)NC(=O)/C2=C(\Nc1ccc(N(C)C(=O)CN2CCN(C)CC2)cc1)c1ccccc1 [Nintedanib (BIBF 1120)] | 0.48 °C
Nc1ccc(-c2ccc3ncc4ccc(=O)n(-c5cccc(C(F)(F)F)c5)c4c3c2)cn1 [Torin 2] | 0.33 °C
COc1ccc2c(Oc3ccc(NC(=O)c4c(C)n(CC(C)(C)O)n(-c5ccccc5)c4=O)nc3)ccnc2c1 | 0.79 °C
COc1ncc(-c2ccc3nccc(-c4ccnnc4)c3c2)cc1NS(=O)(=O)c1ccc(F)cc1F | 1.24 °C
Cc1c[nH]c(/C=C2\C(=O)Nc3ccccc32)c1CCC(=O)O | 3.1 °C
Cc1cc(Nc2cc(Cl)nc(Oc3ccc([N+](=O)[O-])cc3)n2)n[nH]1 [Autophinib] | 0.51 °C
O=C(c1ccc(/C=C/c2n[nH]c3ccccc23)cc1)N1CCNCC1 | 4.9 °C
COc1ccc(CNC(=O)Nc2ncc([N+](=O)[O-])s2)cc1 | 0.55 °C
Cc1cc2c(F)c(Oc3ncnn4cc(OC[C@@H](C)O)c(C)c34)ccc2[nH]1 | -0.11 °C
C=CC(=O)Nc1cccc(Oc2nc(Nc3ccc(N4CCN(C)CC4)cc3)nc3ccsc23)c1 | 0.85 °C
O=c1cc(N2CCOCC2)oc2c(-c3ccc4c(c3)OCCO4)csc12 | 0.35 °C
c1nc2c(NC3CCCCC3)nc(Nc3ccc(N4CCOCC4)cc3)nc2[nH]1 [Reversine] | 3.68 °C

tested on: LOC_OS01G70970-cb002; experiment: as above; details: 12.5 µM; protein concentration 2 µM
Summary of the method: as §1

Structure (SMILES) | thermal shift delta Tm
C[C@H](CN(C)C)Oc1nc(Nc2cc3cccc(Cl)c3cn2)cnc1C#N | 0.34 °C
CN1c2ccccc2C(=O)Nc2cnc(Nc3ccc(N4CCC(O)CC4)cc3)nc21 | 2.61 °C
CCNc1nc(Nc2cc(F)c(C(=O)N3CCOCC3)cc2OC)ncc1C(F)(F)F | 0.73 °C
COc1cc2ncnc(Nc3ccc(Oc4ccccc4)cc3C)c2cc1OC | 0.47 °C
O=C1NC(=O)/C(=C/c2cccc(C(F)(F)F)c2)S1 | 0.3 °C
COc1ccc(C(=O)Nc2sc3c(c2C(N)=O)CCCC3)cc1OC | 0.41 °C
C#Cc1cccc(Nc2ncnc3cc(OCCOC)c(OCCO)cc23)c1 | 0.5 °C
FC(F)(F)c1ccc(/C=C/c2nc(COc3ccc(CCCCn4ccnn4)cc3)co2)cc1 [Mubritinib (TAK 165)] | 0.3 °C
CNC(=O)Nc1ccc(-c2nc(N3CC4CCC(C3)O4)c3cnn(C4CCC5(CC4)OCCO5)c3n2)cc1 | 0.28 °C
CC(C)(C)NS(=O)(=O)c1cncc(-c2cc(F)c3nc(N)nn3c2)c1 | 0.9 °C
C[C@@H]1CN(CC(=O)Nc2ccc3c(c2)Cc2cccc(-c4cc(=O)cc(N5CCOCC5)o4)c2S3)C[C@H](C)O1 | -0.1 °C
COCCOc1ccc2c(c1)ncn2-c1ccc2cccc(N3CCC(N)CC3)c2n1 | 8.53 °C
Cc1ccc(NC(=O)c2ccc(CN3CCN(C)CC3)cc2)cc1Nc1nc(-c2cccnc2)cs1 [Masitinib (AB1010)] | 0.24 °C
Cn1cc(-c2cnn3c(N)c(Br)c([C@@H]4CCCNC4)nc23)cn1 | 0.3 °C
COc1ccc(-c2cc3c(C)nc(N)nc3n([C@H]3CC[C@H](OCCO)CC3)c2=O)cn1 | 0.14 °C
Cc1ccc(S(=O)(=O)/C=C/C#N)cc1 | -2.73 °C
CCCS(=O)(=O)Nc1ccc(F)c(C(=O)c2c[nH]c3ncc(-c4ccc(Cl)cc4)cc23)c1F [Vemurafenib (PLX4032, RG7204)] | 3.78 °C
C[C@@H](N)c1ccc(C(=O)Nc2ccnc3[nH]ccc23)cc1 | 0.39 °C
O=C(NC1CCNCC1)c1n[nH]cc1NC(=O)c1c(Cl)cccc1Cl | 0.28 °C and 0.16 °C

Structure (SMILES) | thermal shift delta Tm
NCC(=O)Nc1ccc(-n2nc(C(F)(F)F)cc2-c2ccc3c(ccc4ccccc43)c2)cc1 | 0.2 °C
CCn1c(-c2nonc2N)nc2cnc(Oc3cccc(NC(=O)c4ccc(OCCN5CCOCC5)cc4)c3)cc21 | 0.14 °C
COc1cc2c3cc1Oc1c(OC)c(OC)cc4c1[C@@H](Cc1ccc(O)c(c1)Oc1ccc(cc1)C[C@@H]3N(C)CC2)N(C)CC4 [Berbamine (dihydrochloride)] | 0.03 °C
COc1cc2ncc(-c3ccccc3)nc2cc1OC [Tyrphostin AG 1296] | 0.75 °C
C[C@H]1CNCCCN1S(=O)(=O)c1cccc2cncc(F)c12 [Ripasudil (K-115) hydrochloride dihydrate] | 0.28 °C
N#Cc1c(NC(=O)c2cccc3ccccc23)sc2c1CCCC2 [JNK Inhibitor IX] | 0 °C
CC(C)N(CCC(=O)c1ccc2ccccc2c1)Cc1ccccc1 | -5.39 °C
COC(=O)c1ccc2c(c1)NC(=O)/C2=C(\Nc1ccc(N(C)C(=O)CN2CCN(C)CC2)cc1)c1ccccc1 [Nintedanib (BIBF 1120)] | 2.57 °C
Nc1ccc(-c2ccc3ncc4ccc(=O)n(-c5cccc(C(F)(F)F)c5)c4c3c2)cn1 [Torin 2] | 0.87 °C
COc1ccc2c(Oc3ccc(NC(=O)c4c(C)n(CC(C)(C)O)n(-c5ccccc5)c4=O)nc3)ccnc2c1 | 0.65 °C
COc1ncc(-c2ccc3nccc(-c4ccnnc4)c3c2)cc1NS(=O)(=O)c1ccc(F)cc1F | 0.34 °C
Cc1c[nH]c(/C=C2\C(=O)Nc3ccccc32)c1CCC(=O)O | 5.88 °C
Cc1cc(Nc2cc(Cl)nc(Oc3ccc([N+](=O)[O-])cc3)n2)n[nH]1 [Autophinib] | 1.07 °C
O=C(c1ccc(/C=C/c2n[nH]c3ccccc23)cc1)N1CCNCC1 | 6.89 °C
COc1ccc(CNC(=O)Nc2ncc([N+](=O)[O-])s2)cc1 | 0.54 °C
Cc1cc2c(F)c(Oc3ncnn4cc(OC[C@@H](C)O)c(C)c34)ccc2[nH]1 | 0.52 °C
C=CC(=O)Nc1cccc(Oc2nc(Nc3ccc(N4CCN(C)CC4)cc3)nc3ccsc23)c1 | 1.8 °C
O=c1cc(N2CCOCC2)oc2c(-c3ccc4c(c3)OCCO4)csc12 | 0.12 °C
c1nc2c(NC3CCCCC3)nc(Nc3ccc(N4CCOCC4)cc3)nc2[nH]1 [Reversine] | 7.39 °C
